Reference: PubChem BioAssay AID1159580 (chemical genetic matrix, 2015)
The campaign covered roughly 5,500 compounds. About 2,000 (36%) were called active. Not shown: some 18% with an inconclusive outcome. Rule as the data show it: active = normalized growth mostly below about 0.91 (no sharp cut-off); inconclusive = no clear call, values can overlap the other calls; inactive = mostly above about 0.92. This is one part of the list.

Experiment: chemical genetic growth profiling, strain panel (AID 1159580);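 also: tested at 20 µM; growth read once vehicle control cultures reached saturation at 30 °C; 1 = growth at the plate median or of vehicle wells; lower values mean less growth of the strain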
Settings: S. cerevisiae deletion strains, growth OD

Measured: normalized growth

CC(C)CSc1nnc(CSCc2nc(-c3ccc(Cl)cc3)cs2)n1C
inactive: locus YAR019C, strain CDC15, active compounds read low 0.979 | locus YBL105C, strain PKC1, active compounds read low 0.964 | locus YBR135W, strain CKS1, active compounds read low 0.968 | locus YBR136W, strain MEC1, active compounds read low 0.964 | locus YBR160W, strain CDC28, active compounds read low 0.97 | locus YDL017W, strain CDC7, active compounds read low 0.974 | locus YDL028C, strain MPS1, active compounds read low 0.966 | locus YDL101C, strain DUN1, active compounds read low 0.958 | locus YDL108W, strain KIN28, active compounds read low 0.96 | locus YDL132W, strain cdc53, active compounds read low 0.961 | locus YDL214C, strain PRR2, active compounds read low 0.94 | locus YDR052C, strain DBF4, active compounds read low 0.974 | locus YDR054C, strain cdc34, active compounds read low 0.968 | locus YDR226W, strain ADK1, active compounds read low 0.974 | locus YDR477W, strain SNF1, active compounds read low 0.965 | locus YER123W, strain YCK3, active compounds read low 0.913 | locus YER133W, strain GLC7, active compounds read low 0.954 | locus YFL009W, strain cdc4, active compounds read low 0.976 | locus YFL029C, strain CAK1, active compounds read low 0.973 | locus YFR003C, strain YPI1, active compounds read low 0.965 | locus YFR019W, strain FAB1, active compounds read low 0.946 | locus YFR028C, strain CDC14, active compounds read low 0.97 | locus YGR040W, strain KSS1, active compounds read low 0.931 | locus YGR052W, strain FMP48, active compounds read low 0.979 | locus YGR092W, strain DBF2, active compounds read low 0.981 | locus YHR030C, strain SLT2, active compounds read low 1.03 | locus YHR079C, strain IRE1, active compounds read low 1.06 | locus YHR082C, strain KSP1, active compounds read low 1.03 | locus YHR205W, strain SCH9, active compounds read low 0.988 | locus YIL147C, strain SLN1, active compounds read low 0.962 | locus YJL095W, strain BCK1, active compounds read low 0.956 | locus YJL128C, strain PBS2, active compounds read low 0.929 | locus YJL157C, strain FAR1, active compounds read low 0.956 | locus YJR016C, strain ILV3, active compounds read low 0.971 | locus YJR066W, strain TOR1 (second series), active compounds read low 0.961 | locus YJR066W, strain TOR1, active compounds read low 1.05 | locus YKL048C, strain ELM1, active compounds read low 0.954 | locus YKL067W, strain YNK1, active compounds read low 0.95 | locus YKL101W, strain HSL1, active compounds read low 0.925 | locus YKL193C, strain SDS22, active compounds read low 0.971 | locus YKL203C, strain TOR2, active compounds read low 1.02 | locus YLR113W, strain HOG1, active compounds read low 0.865 | locus YLR133W, strain CKI1, active compounds read low 0.927 | locus YLR403W, strain SFP1, active compounds read low 0.948 | locus YML070W, strain DAK1, active compounds read low 0.929 | locus YMR001C, strain CDC5, active compounds read low 0.973 | locus YMR205C, strain PFK2 (second series), active compounds read low 0.961 | locus YMR277W, strain FCP1, active compounds read low 0.966 | locus YNL006W, strain LST8, active compounds read low 0.979 | locus YNL020C, strain ARK1, active compounds read low 0.941 | locus YNL161W, strain CBK1, active compounds read low 0.973 | locus YNL183C, strain NPR1, active compounds read low 1.01 | locus YNL207W, strain RIO2, active compounds read low 0.967 | locus YNL222W, strain SSU72, active compounds read low 0.972 | locus YNL307C, strain MCK1 (second series), active compounds read low 0.974 | locus YOL078W, strain AVO1, active compounds read low 0.964 | locus YOL136C, strain PFK27, active compounds read low 0.882 | locus YOR061W, strain CKA2, active compounds read low 0.939 | locus YOR119C, strain RIO1, active compounds read low 1.01 | locus YOR231W, strain MKK1, active compounds read low 0.944 | locus YOR329C, strain SCD5, active compounds read low 0.974 | locus YPL031C, strain PHO85, active compounds read low 0.95 | locus YPL153C, strain RAD53, active compounds read low 0.96 | locus YPL204W, strain HRR25, active compounds read low 0.917 | locus YPL209C, strain IPL1, active compounds read low 0.974 | locus YPL256C, strain CLN2, active compounds read low 0.999 | locus YPR025C, strain CCL1, active compounds read low 0.969 | locus YPR106W, strain ISR1, active compounds read low 0.962 | locus YPR111W, strain DBF20, active compounds read low 0.95 | strain NNK1, active compounds read low 0.966 | strain TSCII, active compounds read low 0.969
